This passage reports growth results from PubChem BioAssay (NCI).

Compounds without any hit were thinned out: in the full panel of roughly 83,000, 20% have a hit.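 Each cell line was grown in a 96-well plate and treated with one concentration of compound for 48 hours. Values below 10 were considered active.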 Calls of active or inactive are those of the source.

The test system of this experiment is HCC-2998 colon. As to the kind of experiment: NCI-60 one-dose screen, 48 h (100 = growth as untreated, 0 = no growth, -100 = all killed). The conditions noted are these: 10 µM unless noted. The procedure: Growth inhibition of the HCC-2998 human tumor cell line is measured as a screen for anti-cancer activity. Cells are grown in 96 well plates and exposed to the test compound for 48 hours. Compounds are tested at a single concentration, which is 10^-5 M for most compounds. The reported endpoint is percent growth (GI% or GIPRCNT), where numbers from 0 - 100% represent growth inhibition, and numbers from -100% - 0 represent cell death. For example, a value of 40 represents 60% growth inhibition. A value of 0 means no net growth occurred over the course of the experiment. A value of -40 indicates 40% of cells at the beginning of the experiment died by the end of the experiment. A value of -100 means all cells are dead at the end of the experiment.
NCI-60 Human Tumor Cell Lines Screen was performed using the standard one-dose NCI protocol, which is described in more detail at https://dtp.cancer.gov/discovery_development/nci-60/default.htm.
Compounds with GIPRCNT values below 10 were considered active. Activity score was based on GIPRCNT using the following formula: […]
Score is 0 for GIPRCNT values of 100 or above, 50 for GIPRCNT values of 0, and 100 for GIPRCNT values of -100.
Consider `C=C1CCC2C3(C)COC(c4ccccc4)OC3CCC2(C)C1/C=C/C1=CCOC1=O` (stereo not given), for which the growth was 111% (inactive). Under `Nc1cccc(-c2nc3sccn3c2-c2ccnc(NCCNS(=O)(=O)c3ccc(C(F)(F)F)cc3)n2)c1` stands 121% (inactive); under `COc1ccc(-c2c(N)n[nH]c2-c2cc(OC)c(OC)c(OC)c2)cc1`, -2.65% (active). Under `COc1ccc2c(c1)[nH]c(=O)c1c3cccc(F)c3cn21` stands 31.9% (inactive). Under `CC(C)(C)NCCC(O)c1cc2c(Cl)cc(Cl)cc2c2cc(C(F)(F)F)ccc12` (stereo not given) stands -83% (active); under `O=C(/C=C\c1cccc([N+](=O)[O-])c1)/C=C/c1cccc([N+](=O)[O-])c1`, 97% (inactive). Turning to `COc1cc(C2NN=C3c4ccccc4CCC32)cc(OC)c1OC` (stereo not given), the growth is 110% (inactive). As to `CCCCCCCCC(C)OC(=O)c1nn(C(C)=O)c2ccccc12` (stereo not given), the growth was 98% (inactive). Under `Nc1nc(Nc2cc(Cl)cc(Cl)c2)nn1S(=O)(=O)c1ccc2ccccc2c1` stands 68.3% (inactive); under `O=C(NCc1cn(Cc2cccc(Oc3ccccc3)c2)nn1)c1cccnc1Nc1ccc(F)cc1`, 62.7% (inactive); under `C=C(C)[C@@H]1C[C@H](O)Cc2cc(F)ccc2N1`, 118% (inactive). Under `O=[N+]([O-])c1cc(Cl)c2[nH]c3c(Cl)cc([N+](=O)[O-])cc3c2c1` stands 34.8% (inactive). `CCCN=C1NC(=O)/C(=C/c2nc(-c3ccc(OC)cc3)n3ccccc23)S1`: the growth is 97% (inactive). Under `Cn1cc(-c2cnc3ccc(NC(=O)Nc4ccc(F)c(Br)c4)cc3n2)cn1` stands 49.2% (inactive). As for `CC(=O)OC[C@]12CC[C@H]3[C@@H](C[C@H]4O[C@]45CC=CC(=O)[C@]35C)[C@]1(O)CC[C@@]2(O)[C@@](C)(O)C1CC(C)=C(C)C(=O)O1` (stereo not given in full), the growth was -82.8% (active). As for `N/C(=N\C(N)=N\c1nc2ccccc2s1)c1ccncc1`, the figure is 79.1% (inactive); as for `Oc1ccc2cc(Br)ccc2c1-c1c(O)ccc2cc(Br)ccc12`, 56.5% (inactive). As for `C=C1c2nc3ccccc3n2C=C(c2ccc(Cl)cc2)N1Cc1ccccc1`, the growth is 89.2% (inactive). Under `COc1cccc(-c2nc3sccn3c2-c2ccnc(NCCCNS(=O)(=O)c3ccc(F)cc3)c2)c1` stands 61.5% (inactive); under `c1coc(CNc2ccnc(Nc3ccc(OCCN4CCCCC4)cc3)n2)c1`, 99.5% (inactive). In the case of `COc1ccc(C2CC(c3ccc(OC)cc3OC)=NN2c2ccc(S(N)(=O)=O)cc2)cc1` (stereo not given), the growth was 121% (inactive). As for `O=C1NN(C(=O)c2ccc(Cl)cc2)C(c2ccccc2)=N/C1=C\c1ccc(F)cc1`, the figure is 95.3% (inactive); as for `COc1ccc2c(c1)NC1=C(C(=O)OC1)C2c1cc(OC)c2c(c1)OCO2` (stereo not given), 11.3% (inactive). Under `C=C[C@@H]1C[C@H](O)Cc2c(C)cc(C)cc2N1` stands 94.2% (inactive). `Nc1nnc(-c2ccc3ccccc3c2O)o1`: the growth is 89.5% (inactive). As for `Cc1[nH]c2ccc(F)cc2c1CCNC(=O)C1CCN(C(=O)c2ccccc2)CC1`, the figure is 104% [25 µM] (inactive); as for `O=c1[nH]c(NCc2ccccc2)nc2nc(Nc3ccc(NC(=S)Nc4ccccc4)cc3)nc(-c3ccc(O)cc3O)c12`, 113% (inactive); as for `O=[N+]([O-])c1cc(S(=O)(=O)Oc2ccccc2)ccc1Cl`, -77.9% (active). As for `O=C1/C(=C/c2ccc([N+](=O)[O-])cc2)CN(C(=O)CCN2CCC(=NO)CC2)C/C1=C\c1ccc([N+](=O)[O-])cc1`, the figure is -72.2% (active); as for `CCOC(=O)c1c(NS(=O)(=O)c2ccc(C)cc2)sc2c1CCC1(C2)OCCO1`, 92% (inactive); as for `O=S(=O)(c1ccc(OCCO)cc1)c1ccc(OCCO)cc1`, 104% (inactive). As for `O=C(O)c1nc(-c2ccccc2)oc1N1CCOCC1`, the growth was 105% (inactive). Take `C=C1CCC2C3(C)COC(c4c(OC)cccc4OC)OC3CCC2(C)C1C/C=C1/C(=O)OCC1O` (stereo not given): the growth was 113% (inactive). As for `CCc1ccc(-c2ccc(=O)n(-c3ccc(S(N)(=O)=O)cc3)n2)cc1`, the figure is 53.9% (inactive); as for `O=C1Nc2ccc3c(c2/C1=C\c1cc2c(cc1Br)OCO2)OCO3`, 43.6% (inactive). As for `COc1cc(C(=O)/C=C/c2ccc3nc(-c4cc(F)cc(F)c4)sc3c2)cc(OC)c1OC`, the growth is 93.1% (inactive). Under `COP(=O)(OC)/C(=N\NS(=O)(=O)c1ccc(C)cc1)c1ccccc1` stands 102% (inactive).

Take `Cc1c(C(=O)/C=C/c2csc3ccccc23)[n+](=O)c2ccccc2n1[O-]`: the growth is 78.5% (inactive). Under `O=C(Nc1ccncc1)C(=O)c1cn(S(=O)(=O)c2ccc(Cl)cc2)c2ccccc12` stands 54.7% (inactive); under `Cn1c(=O)c2[nH]c(C3CC=CCC3)nc2n(C)c1=O` (stereo not given), 104% (inactive).
